# According to PubChem BioAssay (NCI):
# About 83,000 compounds went through this panel and 20% of them were active in at least one assay; those are over-represented in the sample as a whole.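 How to read the values: 0–100, growth inhibition (40 = 60% inhibited); 0, no net growth; -100 to 0, cell death (-40 = 40% of starting cells died; -100 = all dead).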 Unmarked numbers belong to inactive results. Active and inactive are the calls of the source. The calls were made as follows: active = growth percent below 10; inactive = the rest.
# System: MDA-MB-468 breast
# Test: NCI-60 one-dose screen, 48 h (100 = growth as untreated, 0 = no growth, -100 = all killed)
# Settings: 10 µM unless noted
row,Compound,growth
1,CCOC(=O)Nc1ccc2nc(-c3cscn3)[nH]c2c1,-2.03% (active)
2,NC(=O)C1CC2C=CC1C2 (centres undefined),109%
3,CC1=CC(=O)CC(C)(C)[C@@]1(O)/C=C/[C@@H](C)O,72.9%
4,CCOc1cc2ncc(C#N)c(Nc3ccc(OCc4ccccn4)c(Cl)c3)c2cc1NC(=O)/C=C/CN(C)C,-35.1% (active)
5,Fc1cc(C(F)(F)F)ccc1-c1cncnc1NC1CCCCCC1,82.4%
6,CCNCCCn1c2c(c3ccc(F)cc3c1=O)C(=O)c1cc(OC)cnc1-2,-75.7% (active)
7,Clc1ccc(Nc2nccc(Nc3ccc4[nH]ncc4c3)n2)cc1,33.6%
8,O=C(/C=C/c1cccc([N+](=O)[O-])c1)c1ccc(Nc2nc(N3CCCCC3)nc(N3CCCCC3)n2)cc1,121%
9,C=C(C=O)[C@@H]1CC[C@]2(C)[C@H](C(=O)C=C3[C@H]4C[C@](C)(C(=O)OC)CC[C@]4(C)CC[C@]32C)[C@@]1(C)CCC#N,80.2%
10,CC(C)C1(C(C)C)NC(=O)NC1=O,101%
11,CCCCCCCCCCC(CN(CC)CC)C(O)c1ccccc1 (centres undefined),-61.2% (active)
12,Clc1ccc(C2CC(c3cccc(Nc4ccncc4)c3)=NN2c2cc(Cl)cc(Cl)c2)cc1 (centres undefined),84.9%
13,C#C[C@]1(O)CC[C@H]2[C@@H]3CC=C4c5sc(-c6ccc(C)cc6)nc5CC[C@]4(C)[C@H]3CC[C@@]21C,84.4%
14,CNCCN(C)c1ccc(Nc2cc(NC3CC3)n3ncc(C#N)c3n2)cc1NC(C)=O,-54.5% (active)
